# Experimental data published in PMC7862700, “An all-to-all approach to the identification of sequence-specific readers for epigenetic DNA modifications on cytosine”.
# Columns and labels:
# Assay in all cases: DAPPL (digital affinity profiling via proximity ligation, sequencing); 10 mM Tris-HCl pH 7.5, 50 mM NaCl, 1 mM DTT, 4% glycerol, room temperature, 30 min; GST-TFs on glutathione beads, 16-mer random dsDNA library, 0.1% formaldehyde crosslink after washing; high values mean tight binding
# FEV = target: T1, FEV (Homo sapiens, UniProt Q99581 1-238); details: protein: recombinant; tags: N-terminal GST; dsDNA, one strand shown
# T1 sequence: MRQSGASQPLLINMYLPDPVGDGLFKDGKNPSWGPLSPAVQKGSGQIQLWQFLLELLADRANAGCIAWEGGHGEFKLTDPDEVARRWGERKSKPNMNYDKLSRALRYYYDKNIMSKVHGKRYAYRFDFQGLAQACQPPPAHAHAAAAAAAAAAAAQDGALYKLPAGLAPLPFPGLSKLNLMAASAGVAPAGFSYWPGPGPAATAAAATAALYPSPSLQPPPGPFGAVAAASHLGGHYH
# In short: (§1)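 GST fusions of human transcription factors were expressed in yeast and captured with glutathione beads. Once given DNA barcodes and pooled alongside a tag-only sample, they were incubated for 30 min at room temperature with 200 nmole of a random double-stranded 16-mer DNA library in Tris/NaCl/DTT/glycerol buffer, then washed, crosslinked (0.1% formaldehyde), proximity-ligated, PCR-amplified and sequenced on an Illumina NextSeq500. The binding signal of each hexamer is its read frequency for a factor divided by its frequency for the tag-only sample.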
# ETV5 = ETV5 (Homo sapiens, UniProt P41161 1-510); details: protein: recombinant; tags: N-terminal GST; dsDNA, one strand shown
# In short: as §1
# HSF1 = HSF1 (Homo sapiens, UniProt Q00613 1-529); details: protein: recombinant; tags: N-terminal GST; chain copies: 3; dsDNA, one strand shown
# In short: as §1
# SPIC = target: T2, SPIC (Homo sapiens, UniProt Q8N5J4 1-248); details: protein: recombinant; tags: N-terminal GST; dsDNA, one strand shown
# T2 sequence: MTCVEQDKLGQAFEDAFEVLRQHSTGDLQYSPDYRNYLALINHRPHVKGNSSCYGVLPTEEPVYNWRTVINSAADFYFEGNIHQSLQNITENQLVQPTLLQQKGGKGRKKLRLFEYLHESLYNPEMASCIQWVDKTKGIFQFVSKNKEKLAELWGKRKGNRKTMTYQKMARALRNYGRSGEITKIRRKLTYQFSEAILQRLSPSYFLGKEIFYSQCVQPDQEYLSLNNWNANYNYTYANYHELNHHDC
# In short: as §1
# ELF4 = ELF4 (Homo sapiens, UniProt Q99607 1-663); details: protein: recombinant; tags: N-terminal GST; dsDNA, one strand shown
# In short: as §1
# ELK4 = target: T3, ELK4 (Homo sapiens, UniProt P28324-2 1-405); details: protein: recombinant; tags: N-terminal GST; dsDNA, one strand shown
# T3 sequence: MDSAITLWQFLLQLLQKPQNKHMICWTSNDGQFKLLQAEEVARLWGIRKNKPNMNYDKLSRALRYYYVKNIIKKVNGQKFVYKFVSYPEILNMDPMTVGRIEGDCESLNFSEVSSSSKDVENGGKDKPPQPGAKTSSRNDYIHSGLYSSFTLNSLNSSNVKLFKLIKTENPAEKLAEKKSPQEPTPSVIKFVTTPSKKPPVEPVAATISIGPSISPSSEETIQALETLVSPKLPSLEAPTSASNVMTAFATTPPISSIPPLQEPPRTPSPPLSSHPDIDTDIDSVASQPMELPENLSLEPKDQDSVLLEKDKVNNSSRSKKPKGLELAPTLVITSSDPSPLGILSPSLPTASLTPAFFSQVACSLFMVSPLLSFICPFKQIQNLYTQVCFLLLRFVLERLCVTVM
# In short: as §1
# ETV2 = target: T4, ETV2 (Homo sapiens, UniProt O00321 1-342); details: protein: recombinant; tags: N-terminal GST; dsDNA, one strand shown
# T4 sequence: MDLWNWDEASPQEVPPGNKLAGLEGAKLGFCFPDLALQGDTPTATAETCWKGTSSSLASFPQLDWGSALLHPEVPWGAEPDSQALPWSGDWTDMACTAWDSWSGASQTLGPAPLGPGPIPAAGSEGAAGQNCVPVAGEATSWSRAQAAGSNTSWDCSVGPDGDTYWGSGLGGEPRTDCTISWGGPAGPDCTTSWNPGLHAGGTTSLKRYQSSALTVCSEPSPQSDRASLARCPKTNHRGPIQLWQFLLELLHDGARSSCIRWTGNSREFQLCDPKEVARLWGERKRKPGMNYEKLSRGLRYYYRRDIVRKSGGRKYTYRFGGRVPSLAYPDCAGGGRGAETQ
# In short: as §1
# ELF3 = target: T5, ELF3 (Homo sapiens, UniProt P78545 1-371); details: protein: recombinant; tags: N-terminal GST; dsDNA, one strand shown
# T5 sequence: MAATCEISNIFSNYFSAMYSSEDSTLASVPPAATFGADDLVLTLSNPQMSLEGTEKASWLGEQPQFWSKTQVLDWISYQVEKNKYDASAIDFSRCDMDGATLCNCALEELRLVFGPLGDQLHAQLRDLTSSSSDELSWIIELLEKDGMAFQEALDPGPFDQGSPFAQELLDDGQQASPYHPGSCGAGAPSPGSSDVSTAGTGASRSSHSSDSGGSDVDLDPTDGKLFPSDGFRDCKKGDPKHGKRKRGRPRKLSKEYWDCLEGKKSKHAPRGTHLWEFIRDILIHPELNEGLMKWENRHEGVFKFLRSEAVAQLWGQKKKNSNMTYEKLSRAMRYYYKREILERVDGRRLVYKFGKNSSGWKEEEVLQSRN
# In short: as §1
# CRX = CRX (Homo sapiens, UniProt O43186 1-299); details: protein: recombinant; tags: N-terminal GST; dsDNA, one strand shown
# In short: as §1
# ETV1 = ETV1 (Homo sapiens, UniProt P50549 1-477); details: protein: recombinant; tags: N-terminal GST; dsDNA, one strand shown
# In short: as §1
# CRX, sequence (O43186 whole entry): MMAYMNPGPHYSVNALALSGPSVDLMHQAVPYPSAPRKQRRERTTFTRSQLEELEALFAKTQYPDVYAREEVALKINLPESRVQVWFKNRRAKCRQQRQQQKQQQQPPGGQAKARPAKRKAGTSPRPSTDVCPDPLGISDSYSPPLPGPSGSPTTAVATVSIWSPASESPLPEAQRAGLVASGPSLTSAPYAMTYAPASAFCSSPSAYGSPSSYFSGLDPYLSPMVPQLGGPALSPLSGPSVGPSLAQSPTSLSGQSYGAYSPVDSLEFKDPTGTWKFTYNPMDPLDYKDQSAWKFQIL
# ETV5, sequence (P41161 whole entry): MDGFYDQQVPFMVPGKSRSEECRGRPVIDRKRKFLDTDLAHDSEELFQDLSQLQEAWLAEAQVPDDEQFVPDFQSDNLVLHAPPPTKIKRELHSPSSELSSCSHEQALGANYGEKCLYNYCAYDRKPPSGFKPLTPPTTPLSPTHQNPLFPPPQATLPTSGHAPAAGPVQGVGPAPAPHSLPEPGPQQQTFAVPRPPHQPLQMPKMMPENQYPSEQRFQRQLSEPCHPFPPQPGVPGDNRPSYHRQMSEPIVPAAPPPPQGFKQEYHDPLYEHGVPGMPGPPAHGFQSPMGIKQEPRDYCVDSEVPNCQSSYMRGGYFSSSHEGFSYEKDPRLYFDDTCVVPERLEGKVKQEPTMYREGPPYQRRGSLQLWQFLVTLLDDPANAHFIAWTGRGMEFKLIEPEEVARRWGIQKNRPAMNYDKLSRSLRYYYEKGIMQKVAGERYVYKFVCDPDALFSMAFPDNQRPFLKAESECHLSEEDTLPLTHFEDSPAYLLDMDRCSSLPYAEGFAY
# ELF4, sequence (Q99607 whole entry): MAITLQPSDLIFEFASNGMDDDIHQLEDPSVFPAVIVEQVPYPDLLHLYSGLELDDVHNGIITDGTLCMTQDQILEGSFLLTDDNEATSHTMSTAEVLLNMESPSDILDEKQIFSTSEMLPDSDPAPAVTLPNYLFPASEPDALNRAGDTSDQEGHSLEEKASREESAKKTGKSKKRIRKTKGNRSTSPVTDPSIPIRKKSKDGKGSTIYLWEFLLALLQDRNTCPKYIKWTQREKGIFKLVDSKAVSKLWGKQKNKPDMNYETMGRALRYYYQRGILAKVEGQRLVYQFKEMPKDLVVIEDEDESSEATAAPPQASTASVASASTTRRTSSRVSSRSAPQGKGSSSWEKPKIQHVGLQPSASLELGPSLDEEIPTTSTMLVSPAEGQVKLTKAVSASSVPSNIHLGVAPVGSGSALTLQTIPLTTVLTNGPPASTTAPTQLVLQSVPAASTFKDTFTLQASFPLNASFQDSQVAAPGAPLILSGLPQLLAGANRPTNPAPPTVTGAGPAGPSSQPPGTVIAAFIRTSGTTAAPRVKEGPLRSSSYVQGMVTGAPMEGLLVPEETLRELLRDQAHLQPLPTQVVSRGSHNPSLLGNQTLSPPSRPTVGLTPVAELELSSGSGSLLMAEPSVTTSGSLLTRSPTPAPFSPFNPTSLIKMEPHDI
# ETV1, sequence (P50549 whole entry): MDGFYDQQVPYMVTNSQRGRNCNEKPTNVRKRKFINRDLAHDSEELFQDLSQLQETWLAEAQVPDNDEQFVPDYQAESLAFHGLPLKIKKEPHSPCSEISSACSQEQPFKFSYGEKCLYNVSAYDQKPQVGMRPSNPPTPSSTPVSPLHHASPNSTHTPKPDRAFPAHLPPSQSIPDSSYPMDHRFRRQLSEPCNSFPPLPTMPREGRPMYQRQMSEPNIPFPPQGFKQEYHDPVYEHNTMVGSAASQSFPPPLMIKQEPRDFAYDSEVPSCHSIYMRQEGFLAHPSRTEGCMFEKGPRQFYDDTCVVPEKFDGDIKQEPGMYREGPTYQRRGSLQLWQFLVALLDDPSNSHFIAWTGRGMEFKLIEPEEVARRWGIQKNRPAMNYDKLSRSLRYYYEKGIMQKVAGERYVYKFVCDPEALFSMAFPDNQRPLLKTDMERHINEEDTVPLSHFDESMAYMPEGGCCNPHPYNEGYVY
# HSF1, sequence (Q00613 whole entry): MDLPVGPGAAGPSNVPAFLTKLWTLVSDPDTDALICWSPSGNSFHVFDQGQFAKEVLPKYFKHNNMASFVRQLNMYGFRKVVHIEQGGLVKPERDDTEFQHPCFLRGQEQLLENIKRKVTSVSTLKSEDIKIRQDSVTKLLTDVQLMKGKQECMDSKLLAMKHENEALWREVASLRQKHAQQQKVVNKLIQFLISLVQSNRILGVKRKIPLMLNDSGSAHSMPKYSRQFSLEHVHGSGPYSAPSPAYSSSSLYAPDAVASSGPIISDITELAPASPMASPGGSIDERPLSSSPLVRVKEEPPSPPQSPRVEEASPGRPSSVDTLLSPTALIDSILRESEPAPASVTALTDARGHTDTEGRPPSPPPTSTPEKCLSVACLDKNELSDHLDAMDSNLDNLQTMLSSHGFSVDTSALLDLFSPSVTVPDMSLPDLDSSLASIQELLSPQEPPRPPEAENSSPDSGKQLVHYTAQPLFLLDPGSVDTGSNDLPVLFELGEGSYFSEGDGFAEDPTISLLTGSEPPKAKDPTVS
sequence,measurement,setting,value
CCCCTT,binding signal,FEV,"1.57 fold enrichment (6-mer frequency, TF over GST control)"
same,binding signal,ETV5,"1.62 fold enrichment (6-mer frequency, TF over GST control)"
same,binding signal,HSF1,"1.37 fold enrichment (6-mer frequency, TF over GST control)"
same,binding signal,SPIC,"1.56 fold enrichment (6-mer frequency, TF over GST control)"
same,binding signal,ELF4,"1.63 fold enrichment (6-mer frequency, TF over GST control)"
same,binding signal,ELK4,"1.53 fold enrichment (6-mer frequency, TF over GST control)"
same,binding signal,ETV2,"1.35 fold enrichment (6-mer frequency, TF over GST control)"
same,binding signal,ELF3,"1.6 fold enrichment (6-mer frequency, TF over GST control)"
same,binding signal,CRX,"1.41 fold enrichment (6-mer frequency, TF over GST control)"
same,binding signal,ETV1,"1.63 fold enrichment (6-mer frequency, TF over GST control)"
